# Source: the supplement of paper PMC9262897, “Low-cost anti-mycobacterial drug discovery using engineered E. coli” (Nature Communications, 2022)
# Counter-ions that a name gives are not always drawn. ± gives the standard deviation of the averaged measurements.
# What was measured:
# Assay in all cases: growth (OD600 after 10 h); higher = more growth (less inhibition)
# [1] = tested on: E. coli TESEC Alr+ wild-type control; details: compound 0.1 mM; raw OD600 reference: median of DMSO wells 0.241, cell-free background 0.041
# Protocol: (§1)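 TESEC Mtb Alr E. coli, or the Alr+ wild-type control, in 384-well plates with Prestwick library compounds at 0.1 mM and 1% DMSO, across arabinose induction levels of 1E3 to 1E7 nM. Growth is read as OD600 after 10 h at 37 °C in triplicate biological replicates.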
# E. coli TESEC Mtb Alr [2] = details: compound 0.1 mM
# Protocol: as §1
# E. coli TESEC Mtb Asd = details: compound 0.1 mM
# Protocol: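 TESEC E. coli strains in which the native enzyme is deleted and replaced by arabinose-inducible Mtb Asd, DapB, CysH or TrpD, each grown in its selective medium. Strains were screened against the Prestwick library at 0.1 mM and 1% DMSO in 384-well format at low and high arabinose induction. Growth is read as OD600 after 10 h in triplicate.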
# [3] = tested on: E. coli TESEC Alr+ wild-type control; details: compound 0.1 mM; raw OD600 reference: median of DMSO wells 0.49, cell-free background 0.052
# Protocol: (§2)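 TESEC Mtb Alr E. coli (ΔaraC ΔtolC ΔentC Δalr ΔdadX, arabinose-inducible Mtb Alr) or the Alr+ wild-type control strain, grown in defined M9-fructose medium without D-alanine in 96-well plates with Prestwick library compounds at 0.1 mM and 1% DMSO. Low Alr induction is 0.1 µM arabinose and high induction is 10 mM arabinose.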
# E. coli TESEC Mtb Alr [4] = details: compound 0.1 mM; remark: listed apart in the source
# Protocol: as §2
# [5] = arabinose 1000 nM, raw OD600 reference: median of DMSO wells 0.294, cell-free background 0.041
# [6] = arabinose 10000 nM, raw OD600 reference: median of DMSO wells 0.264, cell-free background 0.041
# [7] = arabinose 100000 nM, raw OD600 reference: median of DMSO wells 0.201, cell-free background 0.041
# [8] = arabinose 1000000 nM, raw OD600 reference: median of DMSO wells 0.193, cell-free background 0.041
# [9] = arabinose 10000000 nM, raw OD600 reference: median of DMSO wells 0.146, cell-free background 0.041
# [10] = arabinose induction (level): High, raw OD600 reference: median of DMSO wells 0.331, cell-free background 0.041
# [11] = arabinose induction (level): Low, raw OD600 reference: median of DMSO wells 0.417, cell-free background 0.041
# [12] = arabinose 100 nM, raw OD600 reference: median of DMSO wells 0.413, cell-free background 0.052
# [13] = arabinose 10000000 nM, raw OD600 reference: median of DMSO wells […], cell-free background 0.052
Structure (SMILES),growth [1],growth (E. coli TESEC Mtb Alr [2]; [5]),growth (E. coli TESEC Mtb Alr [2]; [6]),growth (E. coli TESEC Mtb Alr [2]; [7]),growth (E. coli TESEC Mtb Alr [2]; [8]),growth (E. coli TESEC Mtb Alr [2]; [9]),growth (E. coli TESEC Mtb Asd; [10]),growth (E. coli TESEC Mtb Asd; [11]),growth [3],growth (E. coli TESEC Mtb Alr [4]; [12]),growth (E. coli TESEC Mtb Alr [4]; [13])
CC(=O)OCC(=O)[C@@]12N=C(C)O[C@@H]1C[C@H]1[C@@H]3CCC4=CC(=O)C=C[C@]4(C)[C@H]3[C@@H](O)C[C@@]12C [Deflazacort],0.151 ± 0.011,0.213 ± 0.009,0.256 ± 0.0029,0.193 ± 0.02,0.168 ± 0.0053,0.1533 ± 0.00035,0.323 ± 0.083,0.396 ± 0.032,0.48 ± 0.068,0.394 ± 0.0082,0.347 ± 0.0046
CN1CCCC(CC2c3ccccc3Sc3ccccc32)C1 (stereo not drawn) [Metixene hydrochloride],0.0422 ± 0.00059,0.0424 ± 0.0015,0.0424 ± 0.00036,0.04217 ± 0.00038,0.04163 ± 0.00021,0.044 ± 0.0005,0.0629 ± 0.015,0.053 ± 0.0011,0.0609 ± 0.015,0.401 ± 0.0069,0.055 ± 0.0024
Cn1c(=O)c2[nH]cnc2n(C)c1=O [Aminophylline],0.246 ± 0.005,0.292 ± 0.012,0.262 ± 0.0083,0.196 ± 0.0098,0.195 ± 0.0022,0.134 ± 0.0058,0.287 ± 0.065,0.457 ± 0.018,0.513 ± 0.08,0.406 ± 0.015,0.355 ± 0.019
NS(=O)(=O)c1cc2c(cc1C(F)(F)F)NC(Cc1ccccc1)NS2(=O)=O (stereo not drawn) [Bendroflumethiazide],0.233 ± 0.0098,0.301 ± 0.0067,0.261 ± 0.0081,0.219 ± 0.015,0.162 ± 0.005,0.154 ± 0.0047,0.459 ± 0.046,0.451 ± 0.035,0.487 ± 0.035,0.403 ± 0.012,0.298 ± 0.016
COc1cc(C(=O)NCc2ccc(OCCN(C)C)cc2)cc(OC)c1OC [Trimethobenzamide hydrochloride],0.2204 ± 0.0014,0.295 ± 0.0097,0.254 ± 0.011,0.201 ± 0.017,0.158 ± 0.0074,0.159 ± 0.0019,0.227 ± 0.059,0.385 ± 0.015,0.464 ± 0.066,0.412 ± 0.005,0.354 ± 0.022
O=c1[nH]c(=O)n([C@H]2C[C@H](O)[C@@H](CO)O2)cc1F [Floxuridine],0.0553 ± 0.00059,0.0615 ± 0.0068,0.04377 ± 0.00025,0.052 ± 0.0014,0.0434 ± 0.0004,0.05017 ± 0.0005,0.088 ± 0.0059,0.0873 ± 0.011,0.356 ± 0.0098,0.387 ± 0.0052,0.0748 ± 0.0061
C#C[C@]1(O)CC[C@H]2[C@@H]3CCC4=CCCC[C@@H]4[C@H]3CC[C@@]21C [Lynestrenol],0.237 ± 0.0046,0.297 ± 0.0055,0.266 ± 0.015,0.18 ± 0.033,0.164 ± 0.0081,0.15 ± 0.0066,0.312 ± 0.033,0.387 ± 0.039,0.451 ± 0.013,0.394 ± 0.0051,0.289 ± 0.0077
Cc1cc(=O)oc2cc(O)ccc12 [Hymecromone],0.227 ± 0.0065,0.286 ± 0.024,0.25 ± 0.0054,0.177 ± 0.012,0.182 ± 0.0058,0.148 ± 0.0076,0.317 ± 0.033,0.411 ± 0.013,0.631 ± 0.01,0.406 ± 0.017,0.355 ± 0.0061
C=CCc1ccccc1OCC(O)CNC(C)C (stereo not drawn) [Alprenolol hydrochloride],0.217 ± 0.0068,0.267 ± 0.013,0.259 ± 0.013,0.199 ± 0.023,0.156 ± 0.0022,0.145 ± 0.0043,0.322 ± 0.074,0.419 ± 0.027,0.446 ± 0.015,0.405 ± 0.013,0.363 ± 0.013
CCN(CC)CCNC(C(=O)OCCC(C)C)c1ccccc1 (stereo not drawn) [Camylofine chlorhydrate],0.198 ± 0.0073,0.254 ± 0.0087,0.261 ± 0.0027,0.208 ± 0.017,0.156 ± 0.0056,0.148 ± 0.0031,0.228 ± 0.046,0.372 ± 0.11,0.559 ± 0.084,0.406 ± 0.012,0.341 ± 0.012
COc1cc2nc(N3CCN(C(=O)C4CCCO4)CC3)nc(N)c2cc1OC (stereo not drawn) [Terazosin hydrochloride],0.208 ± 0.008,0.292 ± 0.0061,0.2762 ± 0.00084,0.139 ± 0.0052,0.138 ± 0.0066,0.144 ± 0.0038,0.215 ± 0.012,0.431 ± 0.0086,0.443 ± 0.035,0.407 ± 0.01,0.259 ± 0.019
COC(=O)Nc1nc2cc(C(=O)c3ccc(F)cc3)ccc2[nH]1 [Flubendazol],0.249 ± 0.026,0.307 ± 0.032,0.2591 ± 0.00086,0.197 ± 0.028,0.191 ± 0.0051,0.141 ± 0.0081,0.43 ± 0.019,0.491 ± 0.029,0.6 ± 0.078,0.414 ± 0.018,0.435 ± 0.011
O=c1[nH]cnc2c1ncn2[C@H]1CC[C@@H](CO)O1 [Didanosine],0.18 ± 0.011,0.293 ± 0.023,0.27 ± 0.0051,0.16 ± 0.015,0.149 ± 0.0069,0.199 ± 0.0058,0.157 ± 0.0043,0.165 ± 0.013,–,0.425 ± 0.0085,0.225 ± 0.019
C=Cc1c(C)c2cc3nc(cc4[nH]c(cc5nc(cc1[nH]2)C(C)=C5CCC(=O)O)c(CCC(=O)OC)c4C)[C@@]1(C)C3=CC=C(C(=O)OC)C1C(=O)OC.C=Cc1c(C)c2cc3nc(cc4[nH]c(cc5nc(cc1[nH]2)C(C)=C5CCC(=O)OC)c(CCC(=O)O)c4C)[C@@]1(C)C3=CC=C(C(=O)OC)C1C(=O)OC (stereo partly drawn) [Verteporfin],0.313 ± 0.011,0.356 ± 0.011,0.289 ± 0.0059,0.443 ± 0.0078,0.179 ± 0.0041,0.218 ± 0.0072,0.329 ± 0.016,0.432 ± 0.0089,0.5678 ± 0.0038,0.556 ± 0.057,0.439 ± 0.021
CN(CCOc1ccc(CC2SC(=O)NC2=O)cc1)c1ccccn1 (stereo not drawn) [Rosiglitazone Hydrochloride],0.142 ± 0.0027,0.177 ± 0.0057,0.168 ± 0.011,0.177 ± 0.0028,0.0847 ± 0.0029,0.112 ± 0.0041,0.184 ± 0.026,0.19 ± 0.023,–,0.266 ± 0.021,0.1 ± 0.016
CCc1c(C)[nH]c2c1C(=O)C(CN1CCOCC1)CC2 (stereo not drawn) [Molindone hydrochloride],0.221 ± 0.013,0.3135 ± 0.00076,0.251 ± 0.011,0.202 ± 0.018,0.166 ± 0.0061,0.1542 ± 0.0015,0.274 ± 0.06,0.36 ± 0.064,–,0.409 ± 0.016,0.33 ± 0.017
O=c1oc2ccccc2c(O)c1Cc1c(O)c2ccccc2oc1=O [Dicumarol],0.178 ± 0.001,0.159 ± 0.0018,0.1609 ± 0.0012,0.149 ± 0.0042,0.0997 ± 0.0013,0.126 ± 0.0032,0.289 ± 0.049,0.262 ± 0.049,–,0.128 ± 0.022,0.0655 ± 0.0074
CC1(C)S[C@@H]2[C@H](NC(=O)[C@H](N)c3ccccc3)C(=O)N2[C@H]1C(=O)O [Ampicillin trihydrate],0.235 ± 0.0072,0.279 ± 0.011,0.253 ± 0.013,0.189 ± 0.024,0.1927 ± 0.0013,0.145 ± 0.0022,0.388 ± 0.056,0.394 ± 0.066,–,0.4271 ± 0.0036,0.338 ± 0.0045
